For some of these results: Potency and affinity values are given separately.

Data on 11 molecules can be found in ChEMBL document CHEMBL3988442, “University of Dundee, Small-Polar-MMV Screening Library” (2021).

Set-up in all cases: scale not given: direction of the effect not stated beside the values
Experiment [1] has as its target Protein translocase subunit SecA (Escherichia coli (strain K12)) (UniProt P10408). Put plainly: Assay to Identify E. coli SecA ATPase Inhibitors. To be noted: 30 µM. In kind it is functional.
Experiment [2] concerns the target T1, Ubiquitin-activating enzyme e1, putative (Leishmania donovani (strain BPK282A1)) (UniProt E9BSI1).
T1 sequence (whole entry): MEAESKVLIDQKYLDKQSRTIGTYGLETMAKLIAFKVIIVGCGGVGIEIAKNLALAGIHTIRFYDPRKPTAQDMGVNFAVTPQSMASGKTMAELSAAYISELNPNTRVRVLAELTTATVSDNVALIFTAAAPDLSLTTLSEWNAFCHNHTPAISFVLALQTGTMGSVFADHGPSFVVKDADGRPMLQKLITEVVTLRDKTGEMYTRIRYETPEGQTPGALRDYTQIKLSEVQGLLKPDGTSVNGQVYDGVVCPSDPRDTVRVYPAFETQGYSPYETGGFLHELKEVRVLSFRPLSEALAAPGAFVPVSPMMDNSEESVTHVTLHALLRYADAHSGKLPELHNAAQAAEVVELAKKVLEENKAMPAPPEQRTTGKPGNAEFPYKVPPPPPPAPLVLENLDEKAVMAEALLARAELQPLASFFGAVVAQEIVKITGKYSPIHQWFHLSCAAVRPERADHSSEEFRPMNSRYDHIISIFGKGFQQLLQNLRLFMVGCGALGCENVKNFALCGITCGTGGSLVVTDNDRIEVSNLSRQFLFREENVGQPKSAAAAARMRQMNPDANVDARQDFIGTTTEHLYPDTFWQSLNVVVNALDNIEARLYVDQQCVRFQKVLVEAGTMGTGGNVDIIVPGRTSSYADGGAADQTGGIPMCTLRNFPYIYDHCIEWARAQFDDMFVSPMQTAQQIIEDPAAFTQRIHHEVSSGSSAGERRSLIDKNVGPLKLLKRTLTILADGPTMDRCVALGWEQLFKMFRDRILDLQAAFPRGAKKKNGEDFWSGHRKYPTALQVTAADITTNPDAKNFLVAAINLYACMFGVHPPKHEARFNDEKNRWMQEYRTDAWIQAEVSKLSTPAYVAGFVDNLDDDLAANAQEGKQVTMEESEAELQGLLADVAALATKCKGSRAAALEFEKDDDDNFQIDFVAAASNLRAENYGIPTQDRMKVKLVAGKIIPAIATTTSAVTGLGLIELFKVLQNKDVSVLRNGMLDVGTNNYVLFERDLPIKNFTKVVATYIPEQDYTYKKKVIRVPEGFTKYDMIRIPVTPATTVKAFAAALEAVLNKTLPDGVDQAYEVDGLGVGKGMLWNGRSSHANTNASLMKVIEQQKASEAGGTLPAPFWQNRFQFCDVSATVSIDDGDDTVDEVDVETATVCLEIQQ
Put plainly: Leishmania donovani Ubiquitin Activating Enzyme (LdE1). In kind it is functional. To be noted: 30 µM.

The target of experiment [3] is AMP-activated protein kinase, AMPK (Homo sapiens) (UniProt P54646+O43741+P54619+Q9UGJ0+Q9Y478+Q13131+Q9UGI9). Put plainly: AMP-dependent Kinase enzyme assay. An in vitro enzyme assay that detects ADP turnover that is directly proportional to AMPK activity. This uses naive AMPK that is activated during the assay with MK-8722. Format: functional. The conditions noted are these: 30 µM.

Experiment [4] concerns the target Sialic acid-binding Ig-like lectin 9 (Homo sapiens) (UniProt Q9Y336). Put plainly: Hs-Siglec9 ALPHAscreen SOP 20170721. The conditions noted are these: 10 µM.
Experiment [5] concerns Trypanosoma cruzi. Put plainly: Trypanosoma cruzi phosphomannomutase and mannose-1-phosphate guanylyltransferase assay. Format: functional. To be noted: 10 µM.
The target in experiment [6] is T2, Arginase-2, mitochondrial (Homo sapiens) (UniProt P78540).
T2 sequence (whole entry): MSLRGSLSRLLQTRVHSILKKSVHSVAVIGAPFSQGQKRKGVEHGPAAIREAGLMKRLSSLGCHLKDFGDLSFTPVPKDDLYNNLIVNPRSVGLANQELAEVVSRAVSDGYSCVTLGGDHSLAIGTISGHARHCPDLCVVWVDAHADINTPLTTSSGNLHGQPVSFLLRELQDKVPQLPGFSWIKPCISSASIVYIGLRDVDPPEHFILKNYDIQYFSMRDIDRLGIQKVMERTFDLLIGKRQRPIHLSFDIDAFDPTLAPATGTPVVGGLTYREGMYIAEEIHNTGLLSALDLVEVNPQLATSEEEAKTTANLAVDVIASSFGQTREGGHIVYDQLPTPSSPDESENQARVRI
Put plainly: in vitro enzyme assay to detect the production of urea directly proportional to the activity of Arginase II. Further: in the data most compounds retested in dose-response had high values. In kind it is functional. To be noted: 33.3 µM.

In experiment [7] the target is T3, Proteasome subunit beta (Trypanosoma cruzi) (UniProt O96673).
T3 sequence (whole entry): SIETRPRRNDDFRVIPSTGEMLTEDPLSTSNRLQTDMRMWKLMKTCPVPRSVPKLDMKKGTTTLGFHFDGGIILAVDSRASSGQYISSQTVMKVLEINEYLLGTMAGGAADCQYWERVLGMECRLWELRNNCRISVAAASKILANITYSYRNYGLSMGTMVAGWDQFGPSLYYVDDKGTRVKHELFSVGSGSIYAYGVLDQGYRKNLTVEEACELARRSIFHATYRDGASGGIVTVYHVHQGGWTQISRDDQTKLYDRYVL
Put plainly: Trypanosoma cruzi proteasome chymotrypsin-like activity (TcProtChymo) assay. Further: in the data most compounds retested in dose-response had high values. The conditions noted are these: 9.37 µM. In kind it is functional.

The species named for experiment [8] is Homo sapiens. Put plainly: To identify inhibition of the IFN signalling (Jak-Stat) pathway via expression of an eGFP reporter gene under the control of an IFN-stimulated response element (ISRE) containing MxA promoter. Format: functional. The conditions noted are these: 30 µM. (In a reporter assay the amount or activity of a reporter protein is the signal.)

Experiment [9] addresses T4, Tyrosyl-tRNA synthetase, putative (Trypanosoma cruzi (strain CL Brener)) (UniProt Q4DSP6).
T4 sequence (whole entry): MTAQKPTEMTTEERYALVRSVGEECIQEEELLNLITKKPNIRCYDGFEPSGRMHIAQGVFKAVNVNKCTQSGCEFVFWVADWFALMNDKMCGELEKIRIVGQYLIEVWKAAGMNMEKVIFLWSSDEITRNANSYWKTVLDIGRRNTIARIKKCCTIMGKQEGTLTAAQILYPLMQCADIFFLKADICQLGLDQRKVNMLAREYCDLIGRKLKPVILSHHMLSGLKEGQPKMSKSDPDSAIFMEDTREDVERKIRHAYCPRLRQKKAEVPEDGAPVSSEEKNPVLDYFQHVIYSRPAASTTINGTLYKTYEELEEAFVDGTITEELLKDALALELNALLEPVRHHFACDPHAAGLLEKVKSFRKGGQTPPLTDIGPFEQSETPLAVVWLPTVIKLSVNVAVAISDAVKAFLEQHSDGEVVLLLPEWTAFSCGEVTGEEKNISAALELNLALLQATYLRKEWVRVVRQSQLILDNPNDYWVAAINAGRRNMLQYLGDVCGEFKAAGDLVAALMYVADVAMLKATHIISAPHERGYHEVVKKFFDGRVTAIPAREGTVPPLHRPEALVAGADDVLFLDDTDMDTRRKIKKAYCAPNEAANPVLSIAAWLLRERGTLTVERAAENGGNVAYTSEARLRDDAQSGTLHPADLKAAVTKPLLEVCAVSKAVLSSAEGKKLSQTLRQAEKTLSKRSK
Put plainly: Trypanosoma cruzi tyrosyl tRNA synthetase (TcYRS) _High Tyrosine SOP. Further: in the data most compounds retested in dose-response had high values. In kind it is functional. To be noted: 30 µM.

Experiment [10] has as its target T4, Tyrosyl-tRNA synthetase, putative (Trypanosoma cruzi (strain CL Brener)). Put plainly: Trypanosoma cruzi tyrosyl tRNA synthetase (TcYRS) SOP. To be noted: 30 µM. Format: functional.
Experiment [11] has as its target Chromo domain-containing protein 1 (Saccharomyces cerevisiae (strain ATCC 204508 / S288c) (Baker's yeast)) (UniProt P32657). Put plainly: ScCHD-1 Enzyme Inhibition Assay. Further: in the data most compounds retested in dose-response had high values. In kind it is functional. To be noted: 30 µM.

Protein translocase subunit SecA (Escherichia coli (strain K12)), sequence (P10408 whole entry): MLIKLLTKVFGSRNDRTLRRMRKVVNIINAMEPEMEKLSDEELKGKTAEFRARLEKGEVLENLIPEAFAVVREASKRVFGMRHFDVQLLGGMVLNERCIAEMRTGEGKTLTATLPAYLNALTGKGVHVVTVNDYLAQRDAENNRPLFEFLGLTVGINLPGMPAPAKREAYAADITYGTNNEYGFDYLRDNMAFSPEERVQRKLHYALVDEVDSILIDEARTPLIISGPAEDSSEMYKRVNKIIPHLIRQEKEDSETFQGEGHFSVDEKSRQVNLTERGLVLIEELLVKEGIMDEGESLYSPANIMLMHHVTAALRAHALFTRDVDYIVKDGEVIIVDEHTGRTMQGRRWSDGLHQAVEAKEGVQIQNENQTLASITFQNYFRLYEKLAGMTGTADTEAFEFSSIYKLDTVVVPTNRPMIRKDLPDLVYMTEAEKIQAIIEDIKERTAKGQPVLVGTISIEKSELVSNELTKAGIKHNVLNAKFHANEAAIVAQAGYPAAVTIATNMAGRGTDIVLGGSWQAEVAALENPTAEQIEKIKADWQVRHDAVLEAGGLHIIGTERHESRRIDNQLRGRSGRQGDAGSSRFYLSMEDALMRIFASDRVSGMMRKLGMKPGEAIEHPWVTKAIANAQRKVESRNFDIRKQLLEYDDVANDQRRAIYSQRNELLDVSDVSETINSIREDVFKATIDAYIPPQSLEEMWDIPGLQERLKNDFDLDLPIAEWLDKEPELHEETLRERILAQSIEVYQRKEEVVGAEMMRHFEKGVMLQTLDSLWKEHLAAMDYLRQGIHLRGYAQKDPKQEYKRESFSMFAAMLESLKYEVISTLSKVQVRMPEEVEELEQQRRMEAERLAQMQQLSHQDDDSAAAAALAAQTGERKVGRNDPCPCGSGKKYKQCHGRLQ
Chromo domain-containing protein 1 (Saccharomyces cerevisiae (strain ATCC 204508 / S288c) (Baker's yeast)), sequence (P32657 whole entry, the tested form may be a part): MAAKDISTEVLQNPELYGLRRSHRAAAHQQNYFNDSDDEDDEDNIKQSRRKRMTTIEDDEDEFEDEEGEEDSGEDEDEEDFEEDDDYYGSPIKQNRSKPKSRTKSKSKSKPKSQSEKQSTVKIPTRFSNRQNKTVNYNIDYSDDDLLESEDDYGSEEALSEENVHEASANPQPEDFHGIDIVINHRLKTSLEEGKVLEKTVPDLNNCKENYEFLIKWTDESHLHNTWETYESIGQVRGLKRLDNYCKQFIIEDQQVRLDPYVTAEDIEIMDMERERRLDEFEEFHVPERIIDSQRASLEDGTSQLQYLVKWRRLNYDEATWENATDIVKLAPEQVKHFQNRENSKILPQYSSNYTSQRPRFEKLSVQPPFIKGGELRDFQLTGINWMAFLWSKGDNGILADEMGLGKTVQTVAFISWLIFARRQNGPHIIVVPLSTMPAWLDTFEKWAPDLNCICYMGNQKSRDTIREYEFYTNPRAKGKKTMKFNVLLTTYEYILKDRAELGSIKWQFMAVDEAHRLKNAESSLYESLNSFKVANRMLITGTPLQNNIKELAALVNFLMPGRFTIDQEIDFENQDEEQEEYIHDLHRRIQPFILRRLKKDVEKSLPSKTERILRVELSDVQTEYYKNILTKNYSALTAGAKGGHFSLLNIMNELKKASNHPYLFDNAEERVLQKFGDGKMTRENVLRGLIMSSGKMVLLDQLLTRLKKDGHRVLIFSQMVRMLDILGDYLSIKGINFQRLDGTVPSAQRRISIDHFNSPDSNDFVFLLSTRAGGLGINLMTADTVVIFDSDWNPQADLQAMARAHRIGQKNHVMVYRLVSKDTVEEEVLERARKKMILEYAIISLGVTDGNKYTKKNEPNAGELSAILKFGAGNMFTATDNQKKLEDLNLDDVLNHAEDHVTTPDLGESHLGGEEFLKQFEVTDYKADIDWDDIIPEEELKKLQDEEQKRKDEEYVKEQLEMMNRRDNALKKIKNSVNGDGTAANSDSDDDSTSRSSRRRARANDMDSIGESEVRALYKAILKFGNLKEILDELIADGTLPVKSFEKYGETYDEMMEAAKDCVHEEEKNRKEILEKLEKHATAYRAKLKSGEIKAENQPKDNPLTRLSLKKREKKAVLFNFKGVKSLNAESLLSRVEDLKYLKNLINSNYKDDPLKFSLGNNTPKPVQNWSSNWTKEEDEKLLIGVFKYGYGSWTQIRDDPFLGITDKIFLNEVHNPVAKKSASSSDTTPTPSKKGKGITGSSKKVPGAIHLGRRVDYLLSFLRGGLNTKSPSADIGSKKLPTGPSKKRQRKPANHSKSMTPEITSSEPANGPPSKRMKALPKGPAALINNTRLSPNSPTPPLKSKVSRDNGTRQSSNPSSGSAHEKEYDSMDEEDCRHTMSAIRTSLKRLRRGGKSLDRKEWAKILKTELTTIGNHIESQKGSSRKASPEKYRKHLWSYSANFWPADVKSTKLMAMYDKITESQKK
Sialic acid-binding Ig-like lectin 9 (Homo sapiens), sequence (Q9Y336 whole entry): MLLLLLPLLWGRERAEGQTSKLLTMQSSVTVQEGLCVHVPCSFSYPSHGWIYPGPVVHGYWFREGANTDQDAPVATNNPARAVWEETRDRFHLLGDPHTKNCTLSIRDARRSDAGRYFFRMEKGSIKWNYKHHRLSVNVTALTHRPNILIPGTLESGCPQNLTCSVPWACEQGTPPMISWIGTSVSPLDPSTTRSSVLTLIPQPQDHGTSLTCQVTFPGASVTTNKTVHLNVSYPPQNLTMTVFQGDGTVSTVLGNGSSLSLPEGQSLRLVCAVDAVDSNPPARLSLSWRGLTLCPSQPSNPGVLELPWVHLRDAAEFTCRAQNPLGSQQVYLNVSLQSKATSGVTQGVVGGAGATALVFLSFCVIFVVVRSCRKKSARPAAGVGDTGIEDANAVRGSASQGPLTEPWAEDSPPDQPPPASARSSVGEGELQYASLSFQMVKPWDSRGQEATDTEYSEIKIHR

For `Cc1nc(C)n(CC2CCCCN2CCC(=O)Nc2cc(C)on2)n1` (stereo unspecified), the Percent Effect is -3.16% in experiment [1]; 6.33% in [2]; 3.99% in experiment [3]; 1.14% in experiment [4]; -1.13% in experiment [5]; -0.645% in experiment [6]. The Percent Effect in experiment [7] is 11%; in experiment [8], 5.13%; in [9] it was -7.29%; in experiment [10] it was 12.7%; in experiment [11], -9.87%.
`Cc1nn(C)c2cnn(C(C)C(=O)NCc3cccnc3)c12` (stereo unspecified): the Percent Effect in experiment [1] is -0.721%; in experiment [2], 20%; in [3] it was -1.87%; in experiment [4] it was 5%; in experiment [5] it was 1.18%; in [6], -1.58%. Further, the Percent Effect was 12.8% in experiment [7]; 17.9% in experiment [8]; 5.29% in experiment [9]; 17.9% in experiment [10]; -9.71% in [11].
On to `CC(C)NC(=O)COc1nc(C(C)(C)C)no1`, for which the Percent Effect in experiment [1] was -4.03%; in experiment [2], 13.5%; in [3], -3.54%; in experiment [4] it was 27.8%; in experiment [5], 5.21%; in experiment [6] it was 0.952%. The Percent Effect was 4.31% in [7]; -3.96% in [8]; -0.529% in [9]; 4.88% in experiment [10]; -3.56% in experiment [11].
For `CCn1c(Cn2cncn2)nnc1C1CCN(C(=O)CCSC)CC1`, the Percent Effect in [1] was -3.03%; in [2], 2.7%; in experiment [3], -5.34%; in [4], 25.4%; in experiment [5] it was 3.23%; in [6], 20.6%. Besides, the Percent Effect in [7] was 0.944%; in [8], 20.4%; in experiment [9] it was 6.45%; in experiment [10], 13.6%; in experiment [11] it was -3.37%.
For the molecule `c1ncn(CC2CN(CC3CCCC3)CCO2)n1` (stereo unspecified), the Percent Effect in experiment [1] is -3.42%; in [2], 11.4%; in experiment [3] it was -1.94%; in experiment [4] it was -0.971%; in [5], -1.54%; in [6], 6.24%. Also, the Percent Effect in experiment [7] is 11.8%; in experiment [8] it was 10.9%; in experiment [9], 0%; in [10], 7.59%; in experiment [11], -14%.
As for `CCN1CC2(CC1=O)CN(Cc1ccco1)CCN(C(=O)N(C)C)C2` (stereo unspecified), the Percent Effect in experiment [1] was -0.643%; in experiment [2], 2.74%; in experiment [3] it was 1.96%; in experiment [4], 9.02%; in [5], -1.39%; in experiment [6], 4.39%. In addition, the Percent Effect was 6.59% in experiment [7]; -2.04% in [8]; 5.21% in experiment [9]; 11.1% in experiment [10]; 0.322% in experiment [11].
As for `O=C(NCCOc1ccc(F)c(F)c1)NCc1cccc(CO)c1`, the Percent Effect is -2.53% in experiment [1]; 2.7% in [2]; 1.53% in experiment [3]; 4.96% in experiment [4]; 1.16% in experiment [5]; -2.38% in experiment [6]. Also, the Percent Effect in experiment [7] is 15.2%; in experiment [8], 19.7%; in experiment [9] it was -0.529%; in experiment [10] it was 7.32%; in [11] it was -4.04%.
On to `CC(C)c1cc(C(=O)N2CCN(Cc3ccsc3)CC2)n[nH]1`, for which the Percent Effect in experiment [1] is -2.94%; in experiment [2], 13.5%; in experiment [3], -2.35%; in experiment [4] it was 15%; in experiment [5], 5.57%; in [6], 18.1%. Also, the Percent Effect in experiment [7] is 12.1%; in experiment [8], 28%; in [9] it was 4.3%; in [10] it was 18.5%; in [11], -3.72%.
As to `Cc1cc(CN2CCN(C(=O)c3sccc3C3CC3)CC2)on1`, the Percent Effect is -1.18% in [1]; 10.4% in experiment [2]; 2.54% in experiment [3]; -6.72% in [4]; -7.35% in experiment [5]; 1.05% in experiment [6]. For the same molecule, the Percent Effect in [7] was 9.62%; in experiment [8] it was 18.1%; in [9] it was 4.76%; in experiment [10], 18.8%; in experiment [11], -15.4%.
Turning to `COCc1n[nH]/c(=N/C(=O)COc2cnc(C)cc2O)s1`, the Percent Effect was -1.58% in [1]; -5.26% in experiment [2]; 2.8% in experiment [3]; 1.24% in experiment [4]; -6.33% in experiment [5]; -1.18% in experiment [6]. The Percent Effect in experiment [7] is 9.3%; in experiment [8], -1.08%; in experiment [9], 3.19%; in [10], 5.2%; in [11], -4.33%.
With `Cc1ccc(CNS(=O)(=O)CC2=NC(=O)n3cccc3C2=O)cc1`, the Percent Effect in experiment [1] is 0.952%; in experiment [2], -9.33%; in [3], 7.77%; in experiment [4] it was 4.14%; in [5], -1.77%; in experiment [6] it was -4.4%. Besides, the Percent Effect in experiment [7] was 7.21%; in experiment [8], -19.8%; in [9], -2.12%; in experiment [10], 0%; in [11], 2.54%.
